The assay can be described thus: growth inhibition of WT strain, primary screen, mitochondrial fusion inhibitor project, WT and mutant strains, chemical genetic (AID 1362). The note with it: mitochondrial fusion phenotypic screen, at 10 µM.
Setting [1] is: WT strain, growth inhibition, stronger effect = higher value.

Hit rate of the full screen: of about 190,000 compounds, about 4,000 (2.1%) were called active. Cut-off read from the data, not from the text of the source: active = inhibition above about 58%; inactive = the rest, inconclusive results apart; tested in S. cerevisiae. This excerpt belongs to a sample that is enriched for actives.

We go through 42 compounds from PubChem BioAssay AID1362 (SRMLSC, 2008).

Regarding `C/C(N)=C(/C#N)C(=O)COC(=O)CNS(=O)(=O)c1ccc(C)cc1`, the inhibition runs as follows: under setting [1], -9.23% (inactive); (mutant strain inhibition) 5.26%.
With `CCCCCCCCn1c2c(c(=N)c3c1CCC3)CCCC2`, the inhibition was 80.6% (active) under setting [1] and 77.5% (mutant strain inhibition).
On to `O=C(NNC(=O)C1CCN(c2ncccn2)CC1)c1ccccc1`, for which the inhibition is -10.9% (inactive) under setting [1] and -13.4% (mutant strain inhibition).
Taken in the same sequence, the figures for `Cc1ccccc1NC(=S)N(CCCN1CCOCC1)Cc1cccs1` were 20.9% (inactive) and -3.99%.
For the compound `CCOc1ccc(C2c3[nH]c4ccccc4c3CCN2Cc2cn(CC)nc2C)cc1` (centres undefined), the inhibition under setting [1] was 36% (inactive) and the inhibition (mutant strain inhibition) was 39.9%.
For `COC(=O)Cc1ccc(NC(=S)NCc2ccco2)cc1`, in that order: 6.76% (inactive) and 3.2%.
Taken in the same sequence, the figures for `O=C1c2ccccc2S(=O)(=O)N1CC(O)Cn1c2ccccc2c2ccccc21` (centres undefined) were 84.5% (active) and 45.8%.
Taken in the same sequence, the figures for `O=C(c1ccc(-c2ccccc2)cc1)C1CCCN(C(=O)c2cncs2)C1` (centres undefined) were -57.9% (inactive) and 9.01%.
On to `C=CCn1c(-c2ccc3[nH]c(C)c(C)c3c2)n[nH]c1=S`, for which the inhibition is 9.01% (inactive) under setting [1] and 0.81% (mutant strain inhibition).
Consider `Cc1ccc2[nH]c(=O)c(CN(CC3COCCO3)C(=O)Nc3ccccc3C)cc2c1` (centres undefined), for which the inhibition is -8.31% (inactive) under setting [1] and 8.92% (mutant strain inhibition).
For `COc1cccc(CNc2nc3nc4c(c(=O)n3[nH]2)CCC4)c1`, in that order: -0.87% (inactive) and -10.6%.
For `Fc1ccc(COc2cccc(-c3n[nH]c(=S)o3)c2)cc1`, the inhibition is, setting by setting: under setting [1], -4.32% (inactive); (mutant strain inhibition) -2.8%.
For `CN(CCOc1ccc(Br)cc1)CC(=O)Nc1cccc(S(=O)(=O)NC2=NCCC2)c1`, in that order: -4.79% (inactive) and -2.03%.
Consider `Cc1c(C(=O)N2CCOCC2)[nH]c2ccc(OCc3ccccc3)cc12`, for which the inhibition was 14.8% (inactive) under setting [1] and 11.7% (mutant strain inhibition).
Regarding `CN(C)c1ccnc2sc(C(=O)c3ccccc3)c(N)c12`, the inhibition runs as follows: under setting [1], 38.8% (inactive); (mutant strain inhibition) 22.2%.
For `O=C(NCCCNc1ccc([N+](=O)[O-])cc1Cl)c1ccccc1F`, in that order: -8.75% (inactive) and -6.43%.
Taken in the same sequence, the figures for `S=c1[nH]nc(COc2ccccc2)n1-c1ccccc1` were -7.14% (inactive) and -7.05%.
Taken in the same sequence, the figures for `O=C(Nc1ccc(Cl)cn1)c1ccc2c(c1)OCCO2` were 27.3% (inactive) and 29%.
`O=C(OCC(=O)c1cccs1)C1=COCCO1`: the inhibition was 9.96% (inactive) under setting [1] and 20.9% (mutant strain inhibition).
On to `O=C(COC(=O)c1c2c(nc3ccccc13)/C(=C\c1cccs1)CCC2)Nc1ccccc1Cl`, for which the inhibition was 15.8% (inactive) under setting [1] and 3.86% (mutant strain inhibition).
For `CNC(=S)N/N=C/c1cn(Cc2ccc(C)cc2)c2ccccc12`, in that order: 74.4% (active) and 61.2%.
Taken in the same sequence, the figures for `c1cncc(-c2nnc3n2C2(CCCCC2)Cc2ccccc2-3)c1` were 11.9% (inactive) and 5.15%.
With `O=C(Nc1ccccc1N1CCCCC1)c1ccc2nccnc2c1`, the inhibition by setting is: under setting [1], 26.1% (inactive); (mutant strain inhibition) 32.9%.
Turning to `Cc1ccc(S(=O)(=O)Nc2nc(N)n(-c3ccccc3)n2)cc1`, the inhibition under setting [1] was -0.46% (inactive) and the inhibition (mutant strain inhibition) was 3.67%.
For `O=C(Nc1ccc2nc3n(c(=O)c2c1)CCCCC3)c1ccccc1Cl`, in that order: -2.99% (inactive) and -3.04%.
For `CC(C)NC(=S)NN=C1CCCCCCCCCCC1`, in that order: 69.5% (active) and 53.1%.
For `CC(=O)NC1C(Oc2ccc(C=O)cc2)OC(COC(C)=O)C(OC(C)=O)C1OC(C)=O` (centres undefined), in that order: -6.93% (inactive) and -11.4%.
As to `CCOC(=O)N1CCN(C(=O)Cn2cnc3ccccc3c2=O)CC1`, the inhibition was -8.2% (inactive) under setting [1] and -9.03% (mutant strain inhibition).
As to `COC(=O)CCNC(=O)c1ccc2[nH]c(C)c(C)c2c1`, the inhibition is 3.23% (inactive) under setting [1] and -1.22% (mutant strain inhibition).
With `CSc1cc(C)[nH]c(=O)n1`, the inhibition by setting is: under setting [1], -8.71% (inactive); (mutant strain inhibition) -7.11%.
Regarding `Cc1cc(C)cc(NS(=O)(=O)c2ccc(Oc3ncc(C(F)(F)F)cc3Cl)cc2)c1`, the inhibition is, setting by setting: under setting [1], 75.5% (active); (mutant strain inhibition) 23.7%.
Taken in the same sequence, the figures for `COn1c(-c2ccc(Cl)cc2Cl)nc2ncccc21` were 6.69% (inactive) and 2.12%.
Taken in the same sequence, the figures for `Cc1ccc(NC(=O)N2CCC(c3nc4c(nnn4Cc4c(F)cccc4Cl)c(=O)[nH]3)CC2)cc1` were -0.04% (inactive) and 3.09%.
For `O=C(NCc1ccccc1)C1CCCN(c2nc3ccsc3c(=O)s2)C1` (centres undefined), the inhibition runs as follows: under setting [1], -14.1% (inactive); (mutant strain inhibition) 0.23%.
With `COC(=O)c1sc(NC(=O)c2csc3c2CCCC3)nc1C`, the inhibition is, setting by setting: under setting [1], 16.5% (inactive); (mutant strain inhibition) 0.86%.
For `Cc1ccc(COc2ccc(C(=O)NN)cc2)cc1`, in that order: 18.5% (inactive) and 22.2%.
Turning to `CCCc1cc(-c2n[nH]c(=S)n2Cc2ccccc2)cs1`, the inhibition under setting [1] was 65.6% (active) and the inhibition (mutant strain inhibition) turned out to be 36.1%.
For `Cc1cccc(NC(=S)Nc2ccc3cn[nH]c3c2)c1`, in that order: 3.94% (inactive) and -1.45%.
For `Cn1ccc(=NC=C(C#N)C#N)c2ccccc21`, in that order: -8.61% (inactive) and 4.44%.
On to `O=C(O)c1cccc(NC(=S)N/N=C/c2c[nH]c3ccccc23)c1`, for which the inhibition under setting [1] is -10.2% (inactive) and the inhibition (mutant strain inhibition) is 4.36%.
In the case of `COc1ccc(Nc2cc(C)nc(-n3nc(C)cc3C)n2)cc1`, the inhibition runs as follows: under setting [1], 76.8% (active); (mutant strain inhibition) 68.7%.
Taken in the same sequence, the figures for `O=C(Nc1ccc(F)cc1)N1CCCC(c2nc3c(nnn3Cc3ccccc3Cl)c(=O)[nH]2)C1` (centres undefined) were -0.5% (inactive) and 17.4%.
